Screens: PubChem BioAssay, several laboratories
This is a sample that favours compounds with a hit; in the whole collection about 4% have one here.
ADAM17 inh – ADAM17 inhibition, QFRET primary screen | P78536 | recombinant ADAM17, EDANS/DABCYL FRET peptide cleavage | inhibition, % at 6.95 µM | 370,000 tested, 0.83% active | AID 720648;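 active = inhibition above the mean of compounds lying between control limits plus 3 SD, set per campaign, cut at about 8.5% in these data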;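 note: 0% = DMSO-only wells as the low control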
GRIN3A LBD mod – NR3A (human) ligand-binding domain modulation; NR3A LBD differential scanning fluorimetry, Tm shift; 0% = protein alone, 100% = glycine-bound protein; Tm shift relative to glycine control, % at 25 µM; 340,000 tested, 2.5% active; AID 1259313;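 active = melting temperature shift of at least 10% of the positive control shift, at one fixed dose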
ADAM10 inh – ADAM10 inhibition, QFRET primary screen | O14672 | recombinant ADAM10, EDANS/DABCYL FRET peptide cleavage, 3 h | inhibition, % at 7 µM | 370,000 tested, 0.62% active | AID 720582;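 active = inhibition above a per-campaign cutoff equal to the mean of compounds falling between control-based bounds plus 3 SD, cut at about 20% in these data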;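 note: 0% = DMSO wells while the 100% control is not disclosed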
Target sequence (O14672 214-748 limits assumed): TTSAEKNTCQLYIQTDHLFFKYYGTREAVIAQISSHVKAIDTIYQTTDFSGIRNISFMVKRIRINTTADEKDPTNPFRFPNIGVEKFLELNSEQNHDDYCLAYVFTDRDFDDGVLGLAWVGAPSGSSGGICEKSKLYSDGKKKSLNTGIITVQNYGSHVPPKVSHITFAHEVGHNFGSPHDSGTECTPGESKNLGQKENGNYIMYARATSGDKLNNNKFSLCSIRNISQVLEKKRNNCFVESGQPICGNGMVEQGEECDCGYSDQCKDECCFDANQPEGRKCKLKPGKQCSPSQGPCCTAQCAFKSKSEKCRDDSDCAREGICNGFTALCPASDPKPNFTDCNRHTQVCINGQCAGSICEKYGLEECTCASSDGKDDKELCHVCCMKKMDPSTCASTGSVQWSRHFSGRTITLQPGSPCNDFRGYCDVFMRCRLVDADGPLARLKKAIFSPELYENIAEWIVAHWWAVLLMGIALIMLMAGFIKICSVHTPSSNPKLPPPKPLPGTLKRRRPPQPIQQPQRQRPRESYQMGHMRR
FAS TE block – inhibitors of human fatty acid synthase thioesterase domain. P49327. recombinant FAS-TE, OMFH fluorogenic substrate, fluorescence endpoint. inhibition, % at 15 µM. 360,000 tested, 0.67% active. AID 602261;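 active = compounds whose normalised, plate-corrected inhibition of enzyme fluorescence in the single-dose primary screen is 50% or more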;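 note: 0% = DMSO with enzyme and 100% = substrate without enzyme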
aDG glyco act – increases alpha dystroglycan glycosylation | Pro5-aDG cells, alpha-DG glycosylation AlphaScreen (IIH6); 0% Pro5, 100% B10-LARGE cell signal | 360,000 tested, 0.22% active | activation, % at 10 µM;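 active = activation of at least 8% versus controls, or a plate z-score of at least 8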;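 note: Pro5 are CHO cells carrying HIG-tagged alpha-DG that lacks glycosylation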
ADAM10 confirm – confirmation of inhibitors of human ADAM10. AID 743208. inhibition, % at 6.95 µM. 2,100 tested, 1% active. ADAM10 QFRET peptide cleavage, EDANS fluorescence. shares compounds with ADAM10 inh;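 active = inhibition above about 20% chosen separately for each screening run, limit read from the data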;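 note: 0% = DMSO wells and 100% = marimastat wells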
ADAM17 ctr – counter-screen for ADAM10 exosite inhibitors: inhibitors of human ADAM17 | shares compounds with ADAM10 inh | ADAM17 QFRET peptide cleavage, EDANS fluorescence | inhibition, % at 6.95 µM | 2,100 tested, 0.5% active;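 active = mean triplicate inhibition above the solvent-only control wells' mean plus 3 SD, cut at about 12% in these data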;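 note: 0% = DMSO wells and 100% = marimastat wells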
ADAM10 counter – counter-screen for ADAM17 exosite inhibitors: inhibitors of human ADAM10 | inhibition, % at 6.95 µM | shares compounds with ADAM17 inh | recombinant ADAM10, EDANS/DABCYL FRET peptide cleavage, 3 h | 2,900 tested, 47% active | AID 743256;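 active = mean inhibition over the triplicate runs exceeds the activity threshold set in the earlier primary screen, cut at about 20% in these data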;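 note: 0% = DMSO wells and 100% = marimastat wells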
ADAM17 confirm – human ADAM17 inhibition, confirmation | shares compounds with ADAM17 inh | recombinant ADAM17, EDANS/DABCYL QFRET peptide cleavage | inhibition, % at 6.95 µM | 2,900 tested, 65% active | AID 743257;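 active = mean inhibition across replicates above the hit cutoff set in the primary screen, cut at about 8.5% in these data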;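 note: 0% = DMSO wells and 100% = marimastat wells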
An asterisk follows results filed as active; x = no result given.

SMILES	ADAM17 inh	GRIN3A LBD mod	ADAM10 inh	FAS TE block	aDG glyco act	ADAM10 confirm	ADAM17 ctr	ADAM10 counter	ADAM17 confirm
CCOC(=O)Nc1ccc2c(CN3CCN(S(=O)(=O)c4ccccc4F)CC3)cc(=O)oc2c1	-31.5	2.6	-90.4	26.9	0.4	x	x	x	x
C#CCN(C[C@@H]1[C@@H](OC(=O)NCc2ccc(OC)c(OC)c2)[C@@H](OC(=O)NCc2ccc(OC)c(OC)c2)CN(C(=O)OC(C)C)N1C(=O)OC(C)C)S(=O)(=O)c1ccc(C)cc1	11.2*	x	26.9*	20.5	0.6	3.6	1.0	43.2*	22.1*
Cc1ccc(CNC(=O)C2CCN(S(=O)(=O)c3c(C)noc3C)CC2)cc1	-6.7	0.4	-10.4	-1.2	0.2	x	x	x	x
Cc1cccn2cc(CNS(=O)(=O)c3cccc(F)c3)nc12	0.5	5.9	-1.2	-6.4	-0.1	x	x	x	x
Cc1ccc(C2CC(c3ccc(Cl)cc3)=NNC2=O)cc1 (stereo not given)	-0.8	0.0	6.2	8.8	0.0	x	x	x	x
COc1ccc(Nc2ccc(N3C(=O)CC(C)C3=O)cc2[N+](=O)[O-])cn1 (stereo not given)	-3.2	0.2	3.1	0.4	-0.1	x	x	x	x
O=C(NCc1ccc(Cl)c(Cl)c1)c1cc(C2CCCCN2C(=O)CCc2ccccc2)on1 (stereo not given)	9.2*	x	25.1*	20.8	0.5	5.2	0.8	18.5	10.4*
Cc1cc(NC(=O)c2c(F)cccc2Cl)n(-c2nc3ccccc3[nH]2)n1	10.3*	-2.1	29.7*	24.1	-0.4	16.6	5.6	39.7*	16.7*
CCOc1cc(C2C(C#N)=C(N)OC(C)=C2C(C)=O)cc(Br)c1O (stereo not given)	-4.7	2.2	3.1	-15.2	0.4	x	x	x	x
O=C(CSc1nnc(Cc2cccs2)n1-c1ccc(Cl)cc1)Nc1ccc(OCc2ccccc2)cc1	13.9*	x	26.4*	x	x	12.7	3.4	23.4*	15.7*
CC(C)c1ccc(NC(=O)c2cc(S(=O)(=O)NCC3COc4ccccc4O3)ccc2F)cc1 (stereo not given)	10.0*	19.2*	20.7*	21.8	0.8	9.9	3.9	38.0*	25.6*
CCOC(=O)CN1C(=O)[C@]2(OCCC=C[C@H]2C)c2cc(OC)ccc21	-5.4	x	-14.7	x	x	x	x	x	x
CC(=O)c1c(C(C)=O)c(C)n(-c2nc(-c3ccc(Br)cc3)c(C)s2)c1C	1.1	0.8	4.5	16.7	0.3	x	x	x	x
O=C(Nc1ccc(Nc2ccccc2)cc1)C(Cl)(Cl)Cl	9.8*	6.2	25.6*	8.9	0.5	5.3	1.5	8.0	4.3
CC(NS(=O)(=O)OCC(Cl)(Cl)Cl)c1ccc(C(C)(C)C)cc1 (stereo not given)	14.6*	8.7	31.0*	33.0	0.1	9.2	3.0	45.4*	22.1*
COc1ccc(NS(=O)(=O)c2ccc3oc(SCc4ccc(F)cc4)nc3c2)cc1	11.4*	12.6*	25.3*	43.8	2.8	7.2	4.3	22.2*	12.1*
S=c1[nH]nc(C2CCCCC2)n1/N=C/c1ccccc1	-2.9	-0.5	-2.3	2.2	0.0	x	x	x	x
Cc1cc2c(cc1C)N(C(=O)CCl)CCN2C(=O)CCl	-0.4	-2.3	-11.7	3.6	2.2	x	x	x	x
O=C(CSc1ccc2ccccc2c1Br)Nc1cccc(S(=O)(=O)NC2=NCCCCC2)c1	13.7*	11.6*	35.5*	16.6	-0.2	5.3	1.8	28.3*	19.7*
CCOC(=O)Cn1nc(C)c(NC(=O)c2ccc(Br)o2)c1C	-2.9	-3.7	-0.9	-6.4	0.0	x	x	x	x
